# Only some compounds are listed: those with a hit (about 2.2% of all), similar ones and a draw of the others.
# Efflux pump inh = antifungal efflux pump inhibition, Nile Red retention | S. cerevisiae Candida pump triplex | inhibition, % at 10 µM | 330,000 tested, 0.44% active | AID 485275;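 active = plate passing quality check with inhibition over a set limit, or well fluorescence over plate mean plus 4 SD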;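 note: Nile Red retained in pooled yeast measured as flow cytometry median fluorescence; 0% = buffer negative control and 100% = Enniatin B positive control; higher means more Nile Red kept so more efflux inhibition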
# sPLA2-III inh = Inhibits HGIII-sPLA2 liposome hydrolysis, primary screen; inhibition, % at 12.2 µM; QFRET BODIPY PC-A2 liposome hydrolysis, fluorescence; AID 743126; Q9NZ20; 370,000 tested, 0.56% active;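 active = inhibition above mean plus 3 SD of compounds lying within the high and low control bounds, cut at about 19% in these data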;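 note: 0% = median of test compound wells and 100% = no enzyme DMSO wells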
# Target sequence (Q9NZ20 whole entry, looked up): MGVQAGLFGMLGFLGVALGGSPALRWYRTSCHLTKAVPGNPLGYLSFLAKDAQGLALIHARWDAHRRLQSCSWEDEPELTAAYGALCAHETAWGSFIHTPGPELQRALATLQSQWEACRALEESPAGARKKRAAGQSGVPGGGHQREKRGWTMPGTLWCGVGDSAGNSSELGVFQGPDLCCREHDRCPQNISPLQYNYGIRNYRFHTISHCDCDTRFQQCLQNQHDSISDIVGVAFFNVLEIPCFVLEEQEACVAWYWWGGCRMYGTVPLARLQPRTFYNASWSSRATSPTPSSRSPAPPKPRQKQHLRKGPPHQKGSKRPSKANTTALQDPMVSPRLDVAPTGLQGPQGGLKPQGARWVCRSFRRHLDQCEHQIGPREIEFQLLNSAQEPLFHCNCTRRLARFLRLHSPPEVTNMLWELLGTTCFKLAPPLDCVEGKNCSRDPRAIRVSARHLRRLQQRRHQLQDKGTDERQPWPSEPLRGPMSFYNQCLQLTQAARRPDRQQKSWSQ
# Mot1-301 SUMO = inhibitors of SUMOylation pathway: yeast Mot1-301 growth rescue. S. cerevisiae Mot1-301 growth rescue, ATP luminescence, 38.5C; percent above DMSO median, 100 means doubled. growth rescue, % at 18.8 µM. 320,000 tested, 1% active. AID 2716;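 active = every valid replicate shows activation above 250% relative to neutral control wells; inactive = the rest, any valid replicate at or below 250%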;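 note: OY570 slx delta 5 strain wells were the positive control but not used for scaling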
# SKN-1 inh = blocks SKN-1 activity in C. elegans | C. elegans VP596 Pgst-4::GFP/RFP ratio, acrylamide-induced, 24 h | inhibition, % at 21.8 µM | 360,000 tested, 0.49% active;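 active = interference check ratio from 0.5 to 1.5 plus GFP to RFP signal ratio inhibition reaching or exceeding a fixed threshold, cut at about 30% in these data, passing the limit was not always enough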
# Mot1 SUMO dose = SUMO pathway inhibitors in yeast Mot1-301 growth; shares compounds with Mot1-301 SUMO; S. cerevisiae Mot1-301 galactose growth, ATP luminescence, 24 h; -100 = growth of slx-deleted rescue strain; growth activity, percent, % at 42 µM; 2,300 tested, under 10 active;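 active = Signal drops as the depositor expects, and the fitted half-maximal dose is no more than ten times the top valid tested dose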;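 note: more negative values mean stronger growth rescue toward the control strain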
# Numbers without * were called inactive; . = no result given; + = active, no number.
SMILES,Efflux pump inh,sPLA2-III inh,Mot1-301 SUMO,SKN-1 inh,Mot1 SUMO dose
CCC1CCCCN1C(=O)CSc1nc2c([nH]c3ccccc32)c(=O)n1C (centres undefined),0,4,631*,3,1
CNc1ncnc2c1ncn2[C@H]1CN(C2CCCC2)C[C@@H](CO)O1,.,9,.,0,.
O=C(O)c1cn(Cc2ccccn2)c(=O)c2ccccc12,0,2,+,-8,0
Nc1ccc(N2CCN(c3ccc(F)cc3)CC2)cc1,0,2,903*,0,0
CCCCNS(=O)(=O)CC1NCc2ccccc21 (centres undefined),.,8,.,.,.
O=C(COC(=O)CSc1ccc([N+](=O)[O-])cc1)NC1CCCCCCC1,0,-17,461*,4,0
Cc1c(Cl)cccc1NC(=S)NCCCN(C)C,0,4,393*,-6,0
COc1ccc(NC(=O)N(C)C[C@@H]2OCc3cn(nn3)CCCC(=O)N([C@H](C)CO)C[C@H]2C)cc1,.,8,.,-8,.
O=C(COC(=O)c1ccccn1)c1cccc(Br)c1,1,-2,-7,7,.
O=C(Nc1ccccc1F)C1CCN(C(=O)Cc2ccccc2)CC1,0,-2,684*,4,0
CCOc1ccc(CCNC(=O)COC(=O)COc2ccc(C(C)=O)cc2)cc1OCC,0,0,+,5,-1
C[C@@H]1CN([C@@H](C)CO)C(=O)CCCn2nncc2CO[C@H]1CN(C)C(=O)Nc1ccc(F)cc1,.,5,.,14,.
COc1cc(/C=C(\C#N)c2nc3ccccc3[nH]2)cc(Br)c1OCc1ccc(F)cc1,0,-3,4,-11,.
CC(C)Cc1ccc(C2=CSC3=NCCN23)cc1,0,0,9,6,.
CC(=O)NC(Cc1ccccc1)C(=O)OCC(=O)c1ccccc1 (centres undefined),0,11,-21,-6,.
CO[C@@H]1[C@H](O)CC[C@]2(O)CN(c3ccccc3)[C@](C)([C@H](O)CC=C(C)C)[C@@H]12,.,14,.,.,.
O=C(N/N=C/c1ccccn1)c1cc(-c2cccc3ccccc23)n[nH]1,0,2,10,2,.
Nc1c(C(=O)Nc2ccc(Br)cc2)sc2nc(-c3ccco3)ccc12,0,19,-1,12,.
Cc1cccc(CNC(=O)c2sc(=O)n(Cc3c(C)cccc3C)c2C)c1,.,-13,.,10,.
CCCCCNC(=O)c1ccc2c(=O)n(CC3CCCO3)c(=O)[nH]c2c1 (centres undefined),0,-2,773*,-20,0
COCCNC(=S)N/N=C/c1ccc2c(c1)OCCO2,0,1,.,-12,.
Cc1ccc(/C=C/C(=O)O)cc1S(=O)(=O)N(CCO)CCO,0,5,390*,13,0
CCOC(=O)C(c1nc2ccccc2[nH]1)n1c(-c2ccccn2)nc2ccccc21 (centres undefined),.,8,.,1,.
Cc1ccc(Cl)cc1NC(=O)CN1C(=O)COc2ccc(S(=O)(=O)N3CCOCC3)cc21,0,0,60,-4,.
O=C(NCCNc1ccc(Cl)cc1[N+](=O)[O-])c1ccccc1F,0,2,474*,17,0
SMILES,Efflux pump inh,sPLA2-III inh,Mot1-301 SUMO,SKN-1 inh,Mot1 SUMO dose
CCCc1ccccc1OCCNC(C)=O,0,6,+,-1,0
COc1ccccc1CN(C(=O)c1cnccn1)C(C(=O)NC1CCCCC1)c1cc(OC)c(OC)c(OC)c1 (centres undefined),0,-3,0,-13,.
COc1ccc(NC(=O)CN(C)C(=O)/C=C/c2cn(-c3ccccc3)nc2-c2ccc(F)cc2)cc1,0,1,567*,5,1
Cc1cccc(OC(C)C(=O)Nc2ccccc2C(=O)N2CCCCC2)c1 (centres undefined),3,1,16,-4,.
CCC1SC2=NC(C)=C(C(=O)OCCOC)C(c3ccc(C(=O)OC)cc3)N2C1=O (centres undefined),0,-26,832*,1,-1
O=C(COC(=O)c1cc(=O)c2ccccc2o1)NC1CCCC1,0,3,2,3,.
CCCCC(=O)NC(c1ccc(OC)cc1)c1ccc2cccnc2c1O (centres undefined),.,10,.,15,.
Cc1ccc(C(=O)N/C(=C\c2cccs2)C(=O)NCc2ccncc2)cc1,0,4,612*,7,1
Cc1c(NC(=O)c2cc3ccccc3o2)cccc1-n1cnnn1,.,-7,.,7,.
CCOC(=O)C1=C(C)N(C)C(=S)NC1c1cccc(Cl)c1Cl (centres undefined),0,13,9,7,.
COC(=O)c1c(-c2ccc(OC)cc2)c2c(c3c4cc(F)ccc4n(S(=O)(=O)c4ccc(C)cc4)c13)C(=O)N(C)C2,.,0,.,.,.
Cc1nn(-c2ccccc2)c(NC(=O)C(C)C)c(-c2ccccc2)c1=O,0,18,-8,6,.
COc1ccc(-c2cc(=O)[nH]c3ccccc23)cc1,0,0,2,-3,.
CCOC(=O)Cn1c(C)c(Br)c(=O)c2cccc(C)c21,0,-3,+,0,0
O=C(O)c1cccc(NC(=O)c2cccc(S(=O)(=O)Nc3cccc([N+](=O)[O-])c3)c2)c1,0,-11,419*,4,2
CC1CC(C)(C)N(C(=O)CN2C(=O)CCC2=O)c2ccccc21 (centres undefined),0,-2,371*,-4,0
COc1cc(NC(=O)CCN2CCN(Cc3ccccc3)CC2)cc(OC)c1,0,-2,696*,7,0
COc1cccc(-c2cc(CNC(=O)[C@H]3O[C@@H](n4cnc5c(N)ncnc54)[C@H](O)[C@@H]3O)no2)c1,.,4,.,6,.
COCCCn1c2nc3ccccc3nc2c2c(=O)n(Cc3ccc(Cl)cc3)cnc21,0,2,425*,7,0
Cc1ccc2nc(/C(C#N)=C\c3cc(O)ccc3[N+](=O)[O-])[nH]c2c1,0,-9,503*,13,0
O=C(NCCCN1CCOCC1)C1CCC(=O)N1CCc1ccccc1 (centres undefined),0,1,408*,-2,-1
O=C(NNC(=S)NCCc1ccccc1)c1ccc(Br)s1,0,-21,-7,0,.
C/C=C\C(=O)Nc1cccc(C2=NOC3(C2)C[C@@H](C(N)=O)N(C(=O)c2ccccc2)C3)c1 (some centres undefined),0,2,1,12,.
Cc1ccc(C(=O)c2cc([N+](=O)[O-])ccc2N2CCCCC2)cc1C,1,9,500*,9,0
CCOc1ccc(-c2c(C(=O)N/N=C/c3ccncc3)nnn2-c2nonc2N)cc1,0,-7,396*,9,1
C[C@H](O)[C@@H]1CN2CCc3c([nH]c4ccccc34)[C@@H]2C[C@@H]1N(C)CC1CCCCC1,.,-19,.,.,.
O=C(O)c1ccc(/C=N/NC(=O)c2cc(-c3ccc4c5c(cccc35)CC4)n[nH]2)cc1,0,-5,+,-4,0
S=C(NC1CCCC1)NC1CCCC1,0,9,4,-1,.
O=C(c1cccc(NC2=NC3CS(=O)(=O)CC3S2)c1)N1CCN(c2ncccn2)CC1 (centres undefined),0,12,1,1,.

# Compound activity deposited in PubChem BioAssay by several laboratories.
